Only some compounds are listed: those with a hit (about 6.5% of all), similar ones and a draw of the others.
Marburg entry inh = inhibitors of Marburg virus binding or cell entry; Marburg virus pseudotyped entry inhibition, cell reporter; Potency, µM (top dose mostly 37.8 µM), most hits filed as inhibitors; hit rate 1.8% among 300,000; AID 540276; calls by dose curve; tested in HEK293 cells
VACV mCherry inh = inhibitors of vaccinia virus infection (mCherry reporter signal) | Vaccinia virus mCherry reporter infection, fluorescence | Potency, µM (doses to about 36.5 µM), actives largely listed as inhibitors | hit rate 0.63% among 310,000; calls by dose curve; tested in A549 cells; note: nearly all actives have a fitted effect of over 35% in size
HCMV inh = inhibitors of human cytomegalovirus. HFF cells, HCMV-luciferase reporter, 72 h; hits give low values. activity change, negative = inhibition, % at 57.5 µM. hit rate 4.5% among 410,000. AID 1259415; in the data active = activity change below about -60%; inconclusive = no clear call, values can overlap the other calls; inactive = above about -39%
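Steps: HFFs plated, 16 h 37C; compounds added; HCMV-luciferase added to MOI 1 PFU/cell; 72 h 37C; OneGlo reagent, 5 min room temperature; luminescence read, normalized to controls.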
VACV Venus inh = vaccinia inhibition (Venus reporter); hit rate 0.46% among 330,000; AID 720580; Vaccinia virus Venus reporter expression, fluorescence; Potency, µM (titrated, usually from 36.5 µM), hits mostly inhibitors; calls by dose curve; tested in A549 cells; note: nearly all actives have a fitted effect of over 30% in size
FMDV antiviral = foot and mouth disease virus antiviral activity | FMDV antiviral cell-based qHTS | Potency, µM (series often up to 57.9 µM), usual class: inhibitors | hit rate 1.2% among 410,000 | AID 1159524; calls by dose curve; tested in HEK293T cells; note: read-out not given here; nearly all actives have a fitted effect of over 45% in size
Lassa entry inh = inhibitors of Lassa virus binding or cell entry | Lassa virus pseudotype entry inhibition, cell reporter | Potency, µM (titrated, usually from 37.9 µM), actives largely listed as inhibitors | hit rate 1.2% among 300,000 | AID 540256; calls by dose curve; tested in HEK293 cells; note: nearly all actives have a fitted effect of over 50% in size
Large screens that a line does not name were inactive; ! = not confirmed by another sample.

CN(N=O)C(=O)N[C@H]1C(O)OC(CO)[C@@H](O)[C@H]1O (stereo not given in full)	none (no result: Marburg entry inh, VACV mCherry inh, HCMV inh, VACV Venus inh, Lassa entry inh)
Cc1ccc(CNc2nc(N)c([N+](=O)[O-])c(NCc3ccccc3)n2)cc1	HCMV inh -61
O=c1c2ccccc2cnn1-c1ccc2ccccc2c1	Marburg entry inh inconclusive, FMDV antiviral inconclusive, Lassa entry inh 10µM (no result: VACV mCherry inh, VACV Venus inh)
CC(C)C(NC(=O)c1ccoc1)c1nnc2n1CCN(Cc1ccc3c(c1)Cc1ccccc1-3)CC2 (stereo not given)	none (no result: Marburg entry inh, HCMV inh, Lassa entry inh)
CCOC(=O)C(NC(=O)CC)(Nc1ccccc1OC)C(F)(F)F (stereo not given)	none (no result: VACV mCherry inh)
CCN(CC)c1nc2c(S(=O)(=O)c3cccc(Cl)c3)nnn2c2ccsc12	VACV mCherry inh inconclusive, HCMV inh -61 (no result: Marburg entry inh)
O=C1C(Cl)=C(NC(=O)c2ccccc2)C(=O)C(Cl)=C1NC(=O)c1ccccc1	Marburg entry inh inconclusive, VACV mCherry inh inconclusive, HCMV inh inconclusive, VACV Venus inh inconclusive, FMDV antiviral 28µM, Lassa entry inh inconclusive
Cc1cc(N2CCN(c3cccc(C(F)(F)F)c3)CC2)n2ncnc2n1	none (no result: VACV mCherry inh)
O=C(Nc1ccc(S(=O)(=O)Nc2ccccc2)cc1)c1ccc(CN2CCOCC2)cc1	HCMV inh -90, FMDV antiviral inconclusive (no result: Marburg entry inh, VACV mCherry inh, VACV Venus inh, Lassa entry inh)
COc1ccc(CN2CCN(C(C)=O)CC2)cc1OC1CCN(C(=O)c2ccc3ccccc3n2)CC1	none (no result: Marburg entry inh, HCMV inh, Lassa entry inh)
Cn1ccnc1SCc1cn2cc(Br)ccc2n1	Marburg entry inh 6.31µM, Lassa entry inh inconclusive (no result: VACV mCherry inh)
Cc1cc(C(=O)C(C)OC(=O)c2ccc(NC(=O)CC#N)cc2)c(C)n1-c1ccc(OC(F)F)cc1 (stereo not given)	Marburg entry inh inconclusive, HCMV inh inconclusive, VACV Venus inh inconclusive, Lassa entry inh 14µM
CCOc1ccc2nc(NC(=O)c3nc(SC(C)C)ncc3Cl)sc2c1	none
COc1ccc(-c2nn(-c3ccccc3)cc2/C=N/NC(=O)c2cccc(S(=O)(=O)Nc3ccccc3Cl)c2)cc1	Marburg entry inh inconclusive, HCMV inh -101.4, Lassa entry inh inconclusive
CC(C)(C)/C(O)=C(/C#N)c1nc2ccccc2[nH]1	FMDV antiviral inconclusive (no result: VACV mCherry inh, VACV Venus inh)
CC1Cc2ccccc2N1C(=O)NC1CC(=O)N(c2ccc3c(c2)OCCO3)C1 (stereo not given)	Marburg entry inh inconclusive
O=C(NNc1ccccc1)c1ccc(Cl)c(Cl)c1	Marburg entry inh 7.08µM, HCMV inh -77.4, Lassa entry inh inconclusive
N#C/C(=C\c1cccc([N+](=O)[O-])c1)C(=O)NCc1ccc(Cl)cc1	Marburg entry inh inconclusive, HCMV inh -98, FMDV antiviral inconclusive
Cc1ccc(-c2c(C#N)c(N)nc3c2CCCCC3)o1	none (no result: VACV mCherry inh, VACV Venus inh)
CCCCCCCCn1sccc1=O	FMDV antiviral 28.2µM (no result: Marburg entry inh, Lassa entry inh)
COc1cccc(-n2c(SCC(=O)Nc3cccc(C)c3)nc3c([nH]c4ccccc43)c2=O)c1	none (no result: Marburg entry inh)
O=[N+]([O-])c1ccc(O)c(C2CCCCC2)c1	Marburg entry inh inconclusive, VACV mCherry inh inconclusive, HCMV inh -93.6, VACV Venus inh inconclusive, FMDV antiviral inconclusive, Lassa entry inh inconclusive
C[C@@H]1CN([C@@H](C)CO)C(=O)CCCn2cc(nn2)CO[C@H]1CN(C)C(=O)Nc1ccccc1F	none (no result: Marburg entry inh, VACV mCherry inh, VACV Venus inh, FMDV antiviral, Lassa entry inh)
CCOC(=O)c1ccc(N2C(=O)c3n[nH]c(C)c3C2c2ccccn2)cc1 (stereo not given)	none (no result: Marburg entry inh, Lassa entry inh)
Cc1ccc2cc(CN(Cc3ccc(F)cc3)Cc3nnnn3C3CCCC3)c(=O)[nH]c2c1	Marburg entry inh 15µM!, VACV mCherry inh inconclusive (no result: FMDV antiviral)
CCOC(=O)c1c(NC(=O)COC(=O)c2ccccc2NC)sc(C(=O)N(C)C)c1C	Marburg entry inh inconclusive, FMDV antiviral 25µM, Lassa entry inh inconclusive
O=C(CN1C(=O)C2CC=CCC2C1=O)Nc1nc(-c2ccc(F)cc2)cs1 (stereo not given)	none (no result: Marburg entry inh, VACV mCherry inh, VACV Venus inh, Lassa entry inh)
CCC(C)n1cnc2c(c1=O)c1nc3ccccc3nc1n2Cc1ccc(OC)cc1 (stereo not given)	HCMV inh -75
Cn1nc([N+](=O)[O-])c(C(C#N)c2nc3ccccc3n2C)c(Cl)c1=O (stereo not given)	HCMV inh -76
COCC(=O)Nc1nc2ccccc2s1	none
Cc1cc(C)n(Cc2ccc(C(=O)O)cc2)n1	HCMV inh -65 (no result: FMDV antiviral)
NC(=S)NN=C1c2ccccc2-c2c(F)c(F)c(F)c(F)c21	Marburg entry inh inconclusive, FMDV antiviral inconclusive, Lassa entry inh inconclusive
CC1CC(Nc2ccccc2)c2ccccc2N1C(=O)c1cccnc1 (stereo not given)	Marburg entry inh inconclusive, VACV mCherry inh inconclusive, VACV Venus inh inconclusive (no result: FMDV antiviral)
O=[N+]([O-])c1ccc(O)c(/C=N/Nc2nn[nH]n2)c1	none
